This passage reports growth results from PubChem BioAssay (NCI).

Holding throughout (experiment): NCI-60 one-dose screen, 48 h (100 = growth as untreated, 0 = no growth, -100 = all killed)
Settings in all cases: 10 µM unless noted

Assay [1] deals with NCI-H23 lung.
Assay [2] relates to NCI-H226 lung.
Assay [3] deals with NCI-H460 lung.
The test system of assay [4] is HOP-92 NSCLC.
For assay [5], the system named is NCI-H522 lung.
For assay [6], the system named is A549/ATCC NSCLC.
The test system of assay [7] is 786-0 renal.
The test system of assay [8] is COLO 205 colon.
Assay [9] deals with DU-145 prostate.
The subject of assay [10] is K-562 leukemia.
The test system of assay [11] is MALME-3M melanoma.
Assay [12] has as its system MDA-MB-231 breast.
Assay [13] has as its system RXF 393 renal.
Assay [14] has as its system SF-268 CNS.
The subject of assay [15] is SF-295 CNS.
In assay [16] the test system is SF-539 CNS.
Assay [17] concerns UACC-257 melanoma.
In assay [18] the test system is M14 melanoma.
For assay [19], the system named is HOP-62 NSCLC.
Assay [20] deals with NCI-H322M lung.

Each structure is given as a SMILES string. This is part of a sample that, as a whole, favours compounds with a hit. Of some 83,000 tested, about 20% had one in any assay.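 48-hour exposure, single concentration, 96-well plates; percent growth endpoint where 0 means no net growth. Active: below 10.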 Unmarked numbers belong to inactive results. The source made the active and inactive calls.

On to `CCCCC(C=O)(C=C=C(C)C)CC` (stereo not drawn), for which the growth was 112% in assay [1]; 103% in assay [2]; 105% in [3]; 86.4% in assay [4]; 95.5% in assay [5]; 94.3% in assay [6]. For the same compound, the growth in assay [7] is 99.1%; in assay [8], 110%; in assay [9], 113%; in assay [10] it was 111%; in [11] it was 97.7%; in assay [12], 114%. Besides, the growth in assay [13] is 106%; in assay [14] it was 102%; in assay [15], 95%; in [16] it was 98%; in assay [17], 98.1%; in assay [18], 102%.

On to `CN1CCC(c2ccccc2)(c2ccccc2)C(=O)C1`, for which the growth in assay [1] is 80.1%; in [2], 67.7%; in [19] it was 107%; in assay [4], 89%; in assay [5] it was 75.4%; in assay [6], 79.7%. In addition, the growth in assay [7] is 86.7%; in assay [8], 98.4%; in assay [9], 102%; in [10], 65.6%; in assay [11], 90.7%; in assay [13], 95.7%. The growth in assay [14] was 104%; in [15] it was 85.8%; in [16], 94.3%; in assay [17], 95%; in assay [18], 92.4%.

On to `CCCCCCCCCCCCCCCCCC[S+](C)CC` (stereo not drawn), for which the growth in assay [1] was 36.3%; in assay [2] it was 17.5%; in assay [3], 33.6%; in [4], 27.3%; in assay [5], 30.2%; in assay [6] it was 42.3%. The growth in [7] is 29.1%; in assay [8], -38% (active); in assay [9], 64.3%; in assay [10], 47.9%; in [12], -2.38% (active); in assay [13], -81% (active). The growth in assay [14] was 30.6%; in assay [15], 68.8%; in assay [16], 31%; in [17], 45.8%; in [18], 4.94% (active).

Take `Oc1cc(Cl)ccc1Cc1ccc(Cl)cc1O`: the growth was 20.6% in assay [1]; 96.6% in [2]; 60.5% in [19]; 46% in assay [3]; 33.8% in assay [5]; 73.7% in assay [6]. In addition, the growth in assay [7] was 92.8%; in assay [9] it was 90%; in assay [10] it was 37.2%; in assay [11], 32.9%; in [12] it was 59.7%; in [13], 73.8%. The growth was 65.2% in assay [14], 32.3% in [15], 56.3% in assay [16] and 58.7% in assay [17].

On to `O=[N+]([O-])/C(=C/c1ccccc1)c1ccccc1`, for which the growth in assay [1] is 99.4%; in assay [2] it was 97.5%; in [3], 102%; in assay [4], 99.9%; in assay [5], 83%; in assay [6], 101%. In addition, the growth is 97.9% in assay [7]; 112% in [8]; 106% in assay [9]; 98.3% in assay [10]; 98.7% in [11]; 112% in assay [12]. Moreover, the growth in assay [13] was 97.1%; in assay [14], 106%; in assay [15] it was 98.9%; in assay [16], 96%; in [17] it was 103%; in assay [18], 101%.

With `CCOC(=O)C1(C)CCCC1N` (stereo not drawn), the growth was 102% in assay [1]; 99.1% in assay [2]; 109% in assay [19]; -14.2% (active) in assay [4]; 102% in assay [5]; 110% in assay [6]. In addition, the growth in assay [7] is 103%; in assay [8], 131%; in assay [9], 108%; in [10] it was 101%; in assay [11], 101%; in assay [12], 97%. Besides, the growth was 104% in assay [13]; 92.4% in assay [14]; 105% in [15]; 103% in [16]; 113% in assay [17]; 106% in assay [18].

Take `Oc1ccc(Cl)cc1Cc1cc(Cl)ccc1O`: the growth in assay [1] is -12.5% (active); in assay [2], 96.7%; in assay [19], 70.6%; in [3] it was 11.5%; in assay [5], 5.48% (active); in [6] it was 61%. Also, the growth in [7] was 75.5%; in assay [8], 110%; in assay [9] it was 38.2%; in assay [10], 21.1%; in [11] it was 16.3%; in assay [12], 23.3%. For the same compound, the growth in [13] was 50.4%; in [14] it was 22.5%; in assay [15], 41.3%; in [17], 41.6%; in assay [18], 25.2%.

As for `O=C(NOC(=O)c1ccccc1)c1ccccc1`, the growth is 107% in assay [1]; 106% in [2]; 105% in [19]; 101% in assay [4]; 98% in assay [5]; 120% in [6]. The growth in assay [7] is 93.9%; in assay [8], 117%; in [9], 112%; in assay [10], 40.8%; in [11] it was 109%; in assay [12] it was 111%. Moreover, the growth in assay [13] is 110%; in [14], 101%; in assay [15], 112%; in assay [16], 102%; in [17] it was 124%; in assay [18], 104%.

With `O=[n+]1c2ccccc2n([O-])c2cc(Cl)ccc21`, the growth in [1] is 91.3%; in [20] it was 98.5%; in assay [19], 77.4%; in [3] it was 42.7%; in [5], 72%; in [7], 32.1%. The growth in [8] is 76.5%; in assay [9], 94.9%; in assay [10], 45.3%; in assay [11], 85.1%; in assay [12], 87.6%; in [14] it was 28.1%. Moreover, the growth in [15] was 63.5%; in [16], 53.1%; in [17] it was 80.7%; in assay [18] it was 104%.

As for `COc1cccc2c1C(=O)c1c(O)c3c(c(O)c1C2=O)C[C@@](O)(C(=O)CO)C[C@@H]3OC1CC(OC(C)=O)C(OC(C)=O)C(C)O1` (stereo partly drawn), the growth was -73.3% (active) in assay [2]; -12.8% (active) in assay [20]; -56.2% (active) in assay [3]; -28.9% (active) in assay [4]; -34% (active) in assay [5]; -44.6% (active) in assay [6]. The growth is -17.3% (active) in assay [7]; -6.8% (active) in assay [8]; -50.9% (active) in assay [9]; -34.2% (active) in assay [10]; -83% (active) in assay [11]; 9.19% (active) in assay [12]. Further, the growth in assay [13] is -31.3% (active); in assay [14] it was -22.3% (active); in [15], -30.2% (active); in [16], -34.4% (active); in assay [17], -27.7% (active); in assay [18], -12.5% (active).
